The full data set covers some 8,800 targets. This sample favours those with a hit. About 0.5% of all pairs of compound and target were hits. A number with no mark means an inactive call.
Legend:
Experiment in all cases: log2 fold change, soluble protein after heating vs DMSO (PISA); higher = thermal stabilisation; K562 lysate, 10 uM; active = over 0.2 and 3.5 SD of the protein, either way, in both replicates (recomputed)
vemurafenib = compound: CCCS(=O)(=O)Nc1ccc(F)c(C(=O)c2c[nH]c3ncc(-c4ccc(Cl)cc4)cc23)c1F [vemurafenib]
Outline: (§1)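 A 30 min treatment with 10 μM compound was applied to crude K562 extract at 1 mg/mL protein in PBS pH 7.4 with 1 mM MgCl2. Heating for 3 min spanned 48°C-58°C, after which aliquots were pooled, adjusted to 0.5% NP-40 at 4°C and spun at 21,000xg for 90 min. TMTpro 16plex LC-MS/MS of the supernatant, with channel sums equalised, gave values recorded as log-two fold change in thermal stability against solvent controls, from duplicates.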

[1] = compound: CCCS(=O)(=O)Nc1ccc(F)c(C(=O)c2c[nH]c3ncc(Cl)cc23)c1F
Outline: as §1

barasertib = compound: CCN(CCCOc1ccc2c(Nc3cc(CC(=O)Nc4cccc(F)c4)[nH]n3)ncnc2c1)CCOP(=O)(O)O [barasertib]
Outline: as §1

[2] = compound: CC[C@@H]1C(=O)N(C)c2cnc(Nc3ccc(C(=O)NC4CCN(C)CC4)cc3OC)nc2N1C1CCCC1
Outline: as §1

volasertib = compound: CC[C@@H]1C(=O)N(C)c2cnc(Nc3ccc(C(=O)N[C@H]4CC[C@H](N5CCN(CC6CC6)CC5)CC4)cc3OC)nc2N1C(C)C [volasertib]
Outline: as §1

[3] = compound: CCn1c(C(=O)N(C2CC2)C2CC2)cc2c3c(ncn3C)c(Nc3cc(C)n(C)n3)nc21
Outline: as §1

[4] = compound: CCn1cc(-c2ccnc3[nH]c(-c4cccc(CN(C)C)c4)cc23)c(-c2ccc(NC(=O)N(C)C)cc2)n1
Outline: as §1

[5] = compound: CN1CCC(CNc2ccc3ncc(-c4cccc(OC(F)(F)F)c4)n3n2)CC1
Outline: as §1

saracatinib = compound: CN1CCN(CCOc2cc(OC3CCOCC3)c3c(Nc4c(Cl)ccc5c4OCO5)ncnc3c2)CC1 [saracatinib]
Outline: as §1

sotrastaurin = compound: CN1CCN(c2nc(C3=C(c4c[nH]c5ccccc45)C(=O)NC3=O)c3ccccc3n2)CC1 [sotrastaurin]
Outline: as §1

alvocidib = compound: CN1CC[C@H](c2c(O)cc(O)c3c(=O)cc(-c4ccccc4Cl)oc23)[C@H](O)C1 [alvocidib]
Outline: as §1

Tubastatin A = compound: CN1CCc2c(c3ccccc3n2Cc2ccc(C(=O)NO)cc2)C1 [Tubastatin A]
Outline: as §1

[6] = compound: CNC(=O)C1=CC=CC=C1NC2=NC(=NC=C2Cl)NC3=C(C=C(C=C3)N4CCOCC4)OC
Outline: as §1

defactinib = compound: CNC(=O)c1ccc(Nc2ncc(C(F)(F)F)c(NCc3nccnc3N(C)S(C)(=O)=O)n2)cc1 [defactinib]
Outline: as §1

[7] = compound: CNc1nc(-c2ccc3c(N)n[nH]c3c2)cc(N2C[C@@H](C(=O)NC3CCCCC3)CC[C@H]2C)n1
Outline: as §1

encorafenib = compound: COC(=O)N[C@@H](C)CNc1nccc(-c2cn(C(C)C)nc2-c2cc(Cl)cc(NS(C)(=O)=O)c2F)n1 [encorafenib]
Outline: as §1

[8] = compound: COC(=O)[C@H](CCSC)NC(=O)C1=C(C=C(C=C1)NC[C@H](CS)N)C2=CC=CC=C2
Outline: as §1

alisertib = compound: COc1cc(Nc2ncc3c(n2)-c2ccc(Cl)cc2C(c2c(F)cccc2OC)=NC3)ccc1C(=O)O [alisertib]
Outline: as §1

[9] = compound: COc1cc2nc(-c3cc(F)ccc3O)nc(N[C@@H]3CNC[C@H]3C(C)(C)O)c2cc1OC
Outline: as §1

gefitinib = compound: COc1cc2ncnc(Nc3ccc(F)c(Cl)c3)c2cc1OCCCN1CCOCC1 [gefitinib]
Outline: as §1

Sequence of UniProt Q96Q15 (Q96Q15 whole entry, looked up): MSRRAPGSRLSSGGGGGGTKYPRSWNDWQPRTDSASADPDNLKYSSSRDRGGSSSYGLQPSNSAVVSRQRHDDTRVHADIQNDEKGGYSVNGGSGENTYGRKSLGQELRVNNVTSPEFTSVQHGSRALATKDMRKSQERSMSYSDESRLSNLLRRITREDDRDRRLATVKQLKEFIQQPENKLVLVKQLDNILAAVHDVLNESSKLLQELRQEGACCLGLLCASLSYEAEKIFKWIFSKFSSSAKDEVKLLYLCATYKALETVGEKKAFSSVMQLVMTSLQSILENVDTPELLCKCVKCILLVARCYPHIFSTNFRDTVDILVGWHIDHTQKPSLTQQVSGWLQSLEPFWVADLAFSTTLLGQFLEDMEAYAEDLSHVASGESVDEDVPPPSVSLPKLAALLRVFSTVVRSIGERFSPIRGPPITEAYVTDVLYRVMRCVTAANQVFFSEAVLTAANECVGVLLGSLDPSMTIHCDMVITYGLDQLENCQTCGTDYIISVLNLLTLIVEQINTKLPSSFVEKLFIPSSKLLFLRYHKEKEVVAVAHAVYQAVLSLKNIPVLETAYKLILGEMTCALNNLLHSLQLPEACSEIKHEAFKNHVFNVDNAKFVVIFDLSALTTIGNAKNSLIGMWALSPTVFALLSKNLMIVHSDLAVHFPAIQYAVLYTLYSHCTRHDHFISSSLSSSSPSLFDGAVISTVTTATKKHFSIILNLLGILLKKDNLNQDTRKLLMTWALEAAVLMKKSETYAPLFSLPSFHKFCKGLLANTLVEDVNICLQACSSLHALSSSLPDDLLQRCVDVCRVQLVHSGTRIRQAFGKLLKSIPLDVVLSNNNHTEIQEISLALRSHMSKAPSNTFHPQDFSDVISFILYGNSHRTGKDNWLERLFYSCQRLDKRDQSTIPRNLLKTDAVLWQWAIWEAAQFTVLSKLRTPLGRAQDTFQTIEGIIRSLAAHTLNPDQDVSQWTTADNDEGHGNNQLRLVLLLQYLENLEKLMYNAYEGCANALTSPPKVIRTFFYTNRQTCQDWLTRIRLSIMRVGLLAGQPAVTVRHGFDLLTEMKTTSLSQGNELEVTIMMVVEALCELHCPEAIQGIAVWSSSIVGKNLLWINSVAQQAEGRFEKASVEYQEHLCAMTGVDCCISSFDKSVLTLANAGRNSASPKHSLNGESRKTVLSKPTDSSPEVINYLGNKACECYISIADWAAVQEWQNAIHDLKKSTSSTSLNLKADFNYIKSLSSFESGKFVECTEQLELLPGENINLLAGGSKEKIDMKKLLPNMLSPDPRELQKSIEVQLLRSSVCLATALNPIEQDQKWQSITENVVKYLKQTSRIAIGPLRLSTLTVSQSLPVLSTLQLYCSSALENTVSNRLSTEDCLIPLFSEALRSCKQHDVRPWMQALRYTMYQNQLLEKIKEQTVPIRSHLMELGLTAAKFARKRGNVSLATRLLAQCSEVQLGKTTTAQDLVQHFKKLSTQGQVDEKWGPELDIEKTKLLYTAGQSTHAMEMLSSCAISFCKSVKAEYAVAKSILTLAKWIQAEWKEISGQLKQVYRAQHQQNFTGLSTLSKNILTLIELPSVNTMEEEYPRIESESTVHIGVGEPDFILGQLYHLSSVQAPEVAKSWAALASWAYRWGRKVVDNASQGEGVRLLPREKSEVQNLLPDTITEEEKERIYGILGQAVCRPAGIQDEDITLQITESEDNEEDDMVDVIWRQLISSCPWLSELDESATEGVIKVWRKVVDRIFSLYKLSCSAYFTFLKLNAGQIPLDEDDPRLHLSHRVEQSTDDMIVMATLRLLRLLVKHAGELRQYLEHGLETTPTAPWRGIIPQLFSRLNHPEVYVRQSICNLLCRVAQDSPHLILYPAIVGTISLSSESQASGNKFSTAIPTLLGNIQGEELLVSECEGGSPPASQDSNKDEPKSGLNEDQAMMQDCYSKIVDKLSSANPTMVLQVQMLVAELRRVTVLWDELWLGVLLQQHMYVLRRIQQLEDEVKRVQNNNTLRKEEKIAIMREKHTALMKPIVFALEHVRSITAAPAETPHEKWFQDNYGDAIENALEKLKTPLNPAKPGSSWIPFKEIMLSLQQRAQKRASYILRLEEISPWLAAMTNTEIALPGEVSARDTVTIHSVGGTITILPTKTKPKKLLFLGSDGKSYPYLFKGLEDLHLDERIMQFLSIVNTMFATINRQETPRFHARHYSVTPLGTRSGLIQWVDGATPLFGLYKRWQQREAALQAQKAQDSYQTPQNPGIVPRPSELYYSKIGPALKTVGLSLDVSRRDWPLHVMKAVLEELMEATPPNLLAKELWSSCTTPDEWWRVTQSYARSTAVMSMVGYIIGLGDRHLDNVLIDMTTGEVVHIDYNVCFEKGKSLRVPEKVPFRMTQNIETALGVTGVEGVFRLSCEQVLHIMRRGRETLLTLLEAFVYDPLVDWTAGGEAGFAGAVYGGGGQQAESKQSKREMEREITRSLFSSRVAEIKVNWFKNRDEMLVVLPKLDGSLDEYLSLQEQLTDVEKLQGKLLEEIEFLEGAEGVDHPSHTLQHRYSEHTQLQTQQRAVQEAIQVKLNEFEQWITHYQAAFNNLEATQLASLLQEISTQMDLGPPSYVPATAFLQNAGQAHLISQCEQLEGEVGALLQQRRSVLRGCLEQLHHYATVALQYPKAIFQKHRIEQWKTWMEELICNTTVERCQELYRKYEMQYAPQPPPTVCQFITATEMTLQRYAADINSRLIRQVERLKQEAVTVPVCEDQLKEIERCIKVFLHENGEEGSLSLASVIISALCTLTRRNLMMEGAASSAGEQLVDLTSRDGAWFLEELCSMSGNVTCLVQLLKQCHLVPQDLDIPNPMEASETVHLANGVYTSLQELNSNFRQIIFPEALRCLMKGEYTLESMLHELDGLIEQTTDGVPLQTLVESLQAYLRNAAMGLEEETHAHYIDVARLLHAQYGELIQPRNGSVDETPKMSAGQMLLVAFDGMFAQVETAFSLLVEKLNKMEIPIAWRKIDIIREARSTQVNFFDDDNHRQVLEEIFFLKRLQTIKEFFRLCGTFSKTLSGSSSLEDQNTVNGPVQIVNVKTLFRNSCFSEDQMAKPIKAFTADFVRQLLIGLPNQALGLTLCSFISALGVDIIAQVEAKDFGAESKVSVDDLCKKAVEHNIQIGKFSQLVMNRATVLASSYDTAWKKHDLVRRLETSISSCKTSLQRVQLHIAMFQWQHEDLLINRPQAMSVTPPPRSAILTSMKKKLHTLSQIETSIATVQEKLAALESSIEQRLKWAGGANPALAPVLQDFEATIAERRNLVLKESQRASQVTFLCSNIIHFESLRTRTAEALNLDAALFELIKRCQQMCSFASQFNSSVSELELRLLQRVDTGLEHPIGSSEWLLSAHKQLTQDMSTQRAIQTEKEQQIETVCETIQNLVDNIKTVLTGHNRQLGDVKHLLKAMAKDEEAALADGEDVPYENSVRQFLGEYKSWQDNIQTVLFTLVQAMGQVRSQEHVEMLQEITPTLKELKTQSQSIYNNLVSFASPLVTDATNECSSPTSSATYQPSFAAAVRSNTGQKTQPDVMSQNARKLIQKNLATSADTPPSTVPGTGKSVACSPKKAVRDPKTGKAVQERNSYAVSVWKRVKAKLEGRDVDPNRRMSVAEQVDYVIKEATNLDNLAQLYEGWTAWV
Sequence of UniProt Q8NB90 (Q8NB90 whole entry, looked up): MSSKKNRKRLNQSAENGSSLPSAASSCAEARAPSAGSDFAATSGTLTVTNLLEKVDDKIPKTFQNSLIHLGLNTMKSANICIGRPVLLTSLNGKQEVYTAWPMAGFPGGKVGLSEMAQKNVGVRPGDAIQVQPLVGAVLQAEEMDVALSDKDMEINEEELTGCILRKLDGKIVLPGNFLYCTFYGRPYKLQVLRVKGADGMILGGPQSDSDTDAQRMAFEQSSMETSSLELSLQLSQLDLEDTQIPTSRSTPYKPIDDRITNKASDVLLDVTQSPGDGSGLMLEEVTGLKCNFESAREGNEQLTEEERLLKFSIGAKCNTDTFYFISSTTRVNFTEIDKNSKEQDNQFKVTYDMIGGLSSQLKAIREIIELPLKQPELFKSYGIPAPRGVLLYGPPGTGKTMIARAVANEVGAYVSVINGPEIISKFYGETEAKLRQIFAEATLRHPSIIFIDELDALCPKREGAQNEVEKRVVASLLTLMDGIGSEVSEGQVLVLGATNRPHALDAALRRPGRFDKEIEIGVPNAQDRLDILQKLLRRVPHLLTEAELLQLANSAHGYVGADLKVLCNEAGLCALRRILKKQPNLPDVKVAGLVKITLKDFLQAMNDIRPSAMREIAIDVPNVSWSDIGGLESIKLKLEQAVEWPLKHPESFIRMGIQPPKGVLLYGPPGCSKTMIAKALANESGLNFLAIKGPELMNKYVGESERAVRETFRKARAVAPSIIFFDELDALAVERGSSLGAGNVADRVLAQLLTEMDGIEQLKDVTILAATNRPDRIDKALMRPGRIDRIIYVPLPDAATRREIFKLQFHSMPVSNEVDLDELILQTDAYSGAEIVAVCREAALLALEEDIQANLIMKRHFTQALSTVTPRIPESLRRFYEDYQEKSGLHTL
Sequence of UniProt Q15796 (Q15796 whole entry, looked up): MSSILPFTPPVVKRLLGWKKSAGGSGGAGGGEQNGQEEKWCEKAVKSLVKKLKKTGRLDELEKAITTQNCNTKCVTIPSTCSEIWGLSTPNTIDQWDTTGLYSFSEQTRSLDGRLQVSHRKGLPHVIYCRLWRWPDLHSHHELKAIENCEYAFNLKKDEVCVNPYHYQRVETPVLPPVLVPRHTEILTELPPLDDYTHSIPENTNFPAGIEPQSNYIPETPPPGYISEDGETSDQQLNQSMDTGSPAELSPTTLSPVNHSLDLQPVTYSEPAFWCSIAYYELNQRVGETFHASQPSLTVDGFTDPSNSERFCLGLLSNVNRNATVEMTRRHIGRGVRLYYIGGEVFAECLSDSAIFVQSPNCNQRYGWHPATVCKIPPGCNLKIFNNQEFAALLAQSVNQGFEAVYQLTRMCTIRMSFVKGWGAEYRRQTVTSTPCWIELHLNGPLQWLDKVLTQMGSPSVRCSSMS
Sequence of UniProt P62316 (P62316 whole entry, looked up): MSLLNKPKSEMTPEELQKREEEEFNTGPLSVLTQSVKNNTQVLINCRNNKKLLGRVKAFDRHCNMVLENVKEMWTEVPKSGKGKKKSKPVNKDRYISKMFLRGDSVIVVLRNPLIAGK

Target	log2 fold change (vemurafenib)	log2 fold change [1]	log2 fold change (barasertib)	log2 fold change [2]	log2 fold change (volasertib)	log2 fold change [3]	log2 fold change [4]	log2 fold change [5]	log2 fold change (saracatinib)	log2 fold change (sotrastaurin)	log2 fold change (alvocidib)	log2 fold change (Tubastatin A)	log2 fold change [6]	log2 fold change (defactinib)	log2 fold change [7]	log2 fold change (encorafenib)	log2 fold change [8]	log2 fold change (alisertib)	log2 fold change [9]	log2 fold change (gefitinib)
SLC29A2 (UniProt Q14542)	0.003	0.012	0.029	0.049	-0.041	-0.079	-0.729 (active)	0.206	-0.004	0.013	-0.134	-0.018	0.187	-0.011	-0.042	0.025	0.007	-0.031	0.008	0.046
SPATS2 (UniProt Q86XZ4)	-0.013	0.032	0.071	-0.175	-0.041	0.128	0.144	0.038	-0.12	0.031	0.039	-0.075	0.019	0.353	0.036	0.066	-0.195	-0.015	-0.047	0
SPAG5 (UniProt Q96R06)	-0.007	0.04	0.025	-0.016	-0.004	-0.01	-0.004	-0.174	0.004	0.009	-0.019	-0.119	0.031	0.008	0.003	0.071	-0.081	-0.01	-0.017	0.019
SLC12A6 (UniProt Q9UHW9)	0.015	0.021	0.002	0.037	0.002	0.008	-0.06	0.012	-0.003	-0.01	-0.03	0.03	0.065	0.006	-0.038	0.034	-0.021	-0.006	0.004	0.093
SRM (UniProt P19623)	-0.004	-0.003	-0.008	-0.02	-0.034	-0.001	0.015	0	0.02	0.011	0.008	-0.014	-0.014	-0.03	-0.03	-0.011	0.083	-0.03	0.016	0.011
SLC25A25 isoform 3 (UniProt Q6KCM7)	-0.011	-0.012	0.004	0.012	0.03	0.007	-0.012	-0.053	0.016	-0.016	0.014	0.015	0.007	0.029	0.003	0.035	0.012	-0.011	0.025	0.037
SLC27A2 (UniProt O14975)	0.089	0.009	0.029	-0.033	-0.084	-0.063	-0.024	0.082	-0.021	0.159	0.005	-0.009	0.216	-0.044	0.172	0.063	0.019	0.002	0.017	-0.089
SMAD2 (UniProt Q15796)	-0.027	0.074	0.03	-0.031	-0.006	-0.027	0.025	-0.003	0.017	-0.002	-0.058	0.009	0.167	0.01	0.038	-0.01	0.03	-0.069	0.006	0.016
SH3BP5L (UniProt Q7L8J4)	0.078	0.02	-0.029	0.011	0.013	-0.011	-0.014	0.072	0.05	0	-0.003	-0.012	0.036	-0.003	-0.015	0.058	-0.047	0.021	0.015	0.001
SNRPD3 (UniProt P62318)	0.022	-0.012	-0.006	-0.049	-0.004	0.052	-0.254	0.135	0.046	0.024	-0.121	0.014	-0.003	-0.046	-0.068	-0.014	0.027	0.017	0.022	0.052
SRSF9 (UniProt Q13242)	-0.104	0.009	0.049	-0.05	-0.029	0.03	-0.006	-0.029	-0.021	-0.064	-0.021	-0.165	0.002	-0.054	-0.044	0	-0.084	-0.013	-0.017	-0.022
SMC6 (UniProt Q96SB8)	0.044	0.01	0.014	0.047	-0.031	0.012	-0.036	0.024	0.046	0.027	-0.017	-0.087	0.049	-0.003	-0.004	-0.02	0.045	-0.018	-0.013	0.007
SMG1 (UniProt Q96Q15)	0.059	0.031	0.08	0.017	-0.027	-0.026	0.003	-0.072	0.039	0.032	0.022	-0.05	0.01	0.033	-0.046	0.016	0	-0.02	-0.013	0.012
SPATA5 (UniProt Q8NB90)	0.015	0.005	0.02	-0.021	-0.068	0.011	-0.024	-0.052	-0.001	0.007	0.033	-0.101	0.007	0.029	0.085	0.04	0.008	0.025	0.004	-0.024
SNRPD2 (UniProt P62316)	-0.008	-0.019	0.001	0.058	0.033	0.018	-0.083	0.051	-0.021	0.011	-0.054	0.027	-0.003	-0.019	0.021	0.005	-0.027	0.014	0.029	-0.02
SKA2 (UniProt Q8WVK7)	0	0.014	0.078	0	-0.043	0.02	-0.032	-0.015	0.028	-0.097	0.003	-0.119	-0.077	-0.014	-0.02	0.032	-0.001	0.036	-0.009	0.006

From the supplement of paper PMC10849652
